A549 viability: Nrf2 qHTS screen for inhibitors: counterscreen for cytotoxicity; A549 ARE-Fluc cells, CellTiter-Fluor viability, 18-24 h; Potency, µM (doses to about 46 µM), hits mostly inhibitors; actives 0.16% (n = 390,000)
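Cytotoxicity counterscreen: CellTiter-Fluor fluorescence was measured in A549 ARE_Fluc cells after 18-24 h of compound exposure in a concentration series. The subsequent BugLite luminescent read reports ARE-luciferase activity.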
Nrf2 inh: Nrf2 qHTS screen for inhibitors; actives 2.1% (n = 360,000); A549 ARE-Fluc reporter, luciferase luminescence, 18-24 h; Potency, µM (top dose mostly 46 µM), hits mostly inhibitors; also: nearly all actives have a fitted effect of over 60% in size
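Quantitative HTS in A549 cells stably bearing an antioxidant response element-firefly luciferase construct. Inhibition of Nrf2-driven transcription was scored by luminescence after 18-24 h of compound exposure at 37 °C.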
ATXN viability: Viability Counterscreen for Primary qHTS for Inhibitors of ATXN expression. S2 cells (HEK-293 line with an ATXN2-luciferase reporter) viability, CellTiter-Fluor protease fluorescence, 24 h. Potency, µM (top dose mostly 56.7 µM), most hits filed as cytotoxic. actives 0.49% (n = 400,000). AID 651635, 2014; also: nearly all actives have a fitted effect of over 40% in size
TGFb SMAD3 inh: qHTS for Inhibitors of TGF-b. HepG2 CAGA-GFP TGF-b/SMAD3 reporter, GFP fluorescence, 18 h; TGF-beta stimulated, 500 pg/mL final. AID 588855, 2011. actives 1.2% (n = 410,000). Potency, µM (titrated, usually from 46.1 µM), hits mostly inhibitors; also: nearly all actives have a fitted effect of over 65% in size
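HEPG2 CAGA-GFP cells (1000/well, DMEM with 1% FBS) were pre-incubated 2 h at 37 degrees C, given compound by pin tool, then stimulated with TGF-beta at 500 pg/mL final for 18 h before per-cell GFP fluorescence imaging.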
ATXN2 expr inh: Primary qHTS for Inhibitors of ATXN expression. HEK-293 ATXN2-luciferase reporter, luminescence, 24 h. actives 0.72% (n = 360,000). Potency, µM (highest dose often 57 µM), actives largely listed as inhibitors. AID 1745845, 2022; also: nearly all actives have a fitted effect of over 55% in size
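qHTS (up to 57 uM final) was run with 24 h compound exposure of reporter cells at 37 °C. Each well was multiplexed: SteadyGlo luminescence measured ATXN2-luciferase expression after a fluorogenic Gly-Phe-AFC viability readout (25 uM final).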
HepG2 viability: qHTS for Inhibitors of TGF-b: Cytotox Counterscreen; HepG2 CAGA-GFP viability, ATP luminescence, 18 h; Potency, µM (doses to about 46.1 µM), usual class: cytotoxic; actives 0.76% (n = 410,000)
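CellTiter-Glo luminescence gave cytotoxicity after 18 hours at 37 degrees C. The cells were HepG2 CAGA-GFP in 1% FBS DMEM, stimulated with 500 pg/mL TGF-beta after compound addition. %Activity was normalised to no-cell wells (complete cell-killing) and DMSO (no toxicity), and curves were fitted and classified.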
Large screens that a line does not name were inactive; ! = not active in a repeat. In the library only some 3.8% were active in any assay of this set; here they are far more common. Calls follow the shape of the dose curve; as a rule, active = well fitted curve in the direction sought with a large enough effect; inconclusive = small, poorly fitted or top-dose-only effect, or another doubt; inactive = no such curve, though single readings can be large; an effect the other way counts as inactive or inconclusive.

O=C(Oc1ccc(=O)n(-c2ccccc2)n1)c1ccc(Cl)cc1	TGFb SMAD3 inh inconclusive
COc1ccc(/C=N/NC(=S)Nc2cc(C(F)(F)F)ccc2Cl)cc1	HepG2 viability 0.63µM
Cc1ccc(NS(=O)(=O)c2ccc3nc(-c4ccccc4)[nH]c3c2)cc1Cl	A549 viability inconclusive, Nrf2 inh inconclusive, ATXN viability inconclusive, TGFb SMAD3 inh inconclusive, ATXN2 expr inh inconclusive, HepG2 viability 15.8µM
CC(C)C1N=C(c2ccc3c(c2)OCO3)CC(c2ccccc2O)N1 (stereo not drawn)	ATXN viability 28µM, TGFb SMAD3 inh inconclusive, ATXN2 expr inh inconclusive
Cc1ccc(NC(=O)Cn2c(=O)c3cccn3c3ccccc32)c(C)c1	none
O=C(N/N=C/c1ccc([N+](=O)[O-])s1)c1ccccc1	A549 viability inconclusive, Nrf2 inh 23.1µM, TGFb SMAD3 inh 11.2µM, ATXN2 expr inh inconclusive, HepG2 viability 12.6µM
COc1cc(NCCC(=O)c2cccs2)c(OC)cc1Cl	TGFb SMAD3 inh inconclusive
O=C(N/N=C/c1ccc([N+](=O)[O-])s1)C(O)c1ccccc1 (stereo not drawn)	A549 viability inconclusive, Nrf2 inh 5.17µM, ATXN viability inconclusive, TGFb SMAD3 inh 7.94µM, ATXN2 expr inh inconclusive, HepG2 viability 7.94µM
O=C(NC1CC1)C1CCN(Cc2cnn(-c3ccccc3)c2-n2cccc2)CC1	HepG2 viability 22µM (no result: ATXN viability, ATXN2 expr inh)
Cn1c(=O)c2c(nc(Br)n2Cc2ccccc2Cl)n(C)c1=O	none (no result: Nrf2 inh)
COc1cccc2c1C(=O)c1c(O)c3c(c(O)c1C2=O)C[C@@](O)(C(=O)CO)C[C@H]3O[C@H]1C[C@H](N)[C@H](O)[C@H](C)O1	ATXN2 expr inh 0.27µM (no result: A549 viability, Nrf2 inh, ATXN viability, TGFb SMAD3 inh, HepG2 viability)
CCOc1ccc2nc(N3CCC(C(=O)N4CCN(c5ncccn5)CC4)CC3)sc2c1	none (no result: ATXN viability)
Cc1nn2c(=O)cc(COC(=O)C(c3ccccc3)c3ccccc3)nc2s1	Nrf2 inh inconclusive, TGFb SMAD3 inh inconclusive
COc1ccc(CC(N)c2csc(NC(=O)Nc3ccc(F)cc3)n2)cc1 (stereo not drawn)	TGFb SMAD3 inh 11.2µM, HepG2 viability 17.8µM (no result: A549 viability, Nrf2 inh)
c1ccc(CNc2nc(NCC3CC3)nc3cc(-c4ccccc4)sc23)cc1	ATXN viability inconclusive, TGFb SMAD3 inh inconclusive, ATXN2 expr inh inconclusive (no result: A549 viability, Nrf2 inh)
COc1ccc(/C=N/Nc2nc(C)cc(-c3ccccc3)n2)cc1OC	Nrf2 inh 23.1µM
CCOc1ccc(C2=CC(c3cc(Br)ccc3F)n3ncnc3N2)cc1Cl (stereo not drawn)	none (no result: Nrf2 inh, ATXN viability)
O=C(Nc1cccc(Cl)c1)Nc1nccs1	Nrf2 inh inconclusive, TGFb SMAD3 inh inconclusive (no result: ATXN viability, ATXN2 expr inh)
COc1ccccc1OCCC(=O)OCC(=O)NCc1ccc(F)cc1	ATXN viability inconclusive (no result: ATXN2 expr inh)
O=C(Oc1ccc(Cl)c(Cl)c1)C1=CC=CN2CCS(=O)(=O)N=C12	none
CCC(C)Nc1nc(N)c([N+](=O)[O-])c(Nc2cc(OC)ccc2OC)n1 (stereo not drawn)	A549 viability inconclusive, Nrf2 inh inconclusive, ATXN viability inconclusive, TGFb SMAD3 inh inconclusive, ATXN2 expr inh inconclusive
COc1ccc(NS(=O)(=O)c2cc(NC(=O)CCSc3ccccc3)ccc2OC)cc1	Nrf2 inh inconclusive
Cc1ccccc1C(=O)N/N=C/c1ccsc1C	none
COC(=O)NNC(=O)c1ccc(Cl)cc1Cl	ATXN viability inconclusive
Cc1ccc(CN(Cc2ccco2)C(=O)COc2ccc(C(C)C)cc2)cc1	Nrf2 inh 18µM, TGFb SMAD3 inh inconclusive (no result: ATXN viability, ATXN2 expr inh)
COC(=O)c1ccc(-n2c(C)cc(-c3csc(NC(=O)c4ccc(S(=O)(=O)N(C)C)cc4)n3)c2C)cc1	TGFb SMAD3 inh inconclusive, HepG2 viability 13µM
CC(=O)N(O)CCCCCNC(=O)CCC(=O)N(O)CCCCCNC(=O)CCC(=O)N(O)CCCCCN	Nrf2 inh 10µM, ATXN2 expr inh inconclusive
COc1cc(C(CCN2CCCC(C)C2)c2c(OC)cc(OC)c3c(-c4ccccc4)cc(=O)oc23)cc(OC)c1OC (stereo not drawn)	ATXN2 expr inh inconclusive (no result: ATXN viability)
CCCN1C(C(=O)c2ccccc2)=C(OC(=O)c2ccc(C)cc2)c2ccccc2S1(=O)=O	A549 viability inconclusive, Nrf2 inh 23µM (no result: ATXN viability, ATXN2 expr inh)
COc1ccc(C2=Nn3c(nnc3-c3ccccc3OC)SC2)cc1OC1CCOC1 (stereo not drawn)	Nrf2 inh inconclusive, ATXN viability inconclusive, TGFb SMAD3 inh 2.8µM
CCc1nnc(NC(=O)CSc2nc3cc(OC)ccc3cc2C)s1	none
O=C(NC1CCN(Cc2ccccc2)CC1)c1ccc(S(=O)(=O)NCc2ccco2)cc1	Nrf2 inh 6.5µM, ATXN viability inconclusive
Cc1cc(Nc2ccccc2)nc(-c2ccccc2O)n1	ATXN viability inconclusive, TGFb SMAD3 inh inconclusive (no result: Nrf2 inh)
COc1ccccc1OC(=O)c1ccc(SC)cc1OC	none
Cc1cc(Cl)ccc1OC(C)C(=O)N1CCCN(C(=O)C(C)Oc2ccc(Cl)cc2C)CC1 (stereo not drawn)	A549 viability inconclusive, Nrf2 inh 16µM, ATXN viability inconclusive, TGFb SMAD3 inh inconclusive, ATXN2 expr inh inconclusive
Cc1ccc(NC(=O)c2cccc(S(=O)(=O)N3CCN(c4ccc(F)cc4)CC3)c2)nc1	Nrf2 inh 23µM, TGFb SMAD3 inh inconclusive
CCCN(CCC)CCNC(=O)C1CCN(Cc2nc(-c3ccc(Cl)cc3)oc2C)CC1	A549 viability inconclusive, ATXN viability 16µM, ATXN2 expr inh inconclusive
Cc1ccc(NC(=O)CNc2cccc(Br)c2)cc1S(=O)(=O)N1CCOCC1	A549 viability inconclusive, Nrf2 inh 21µM, TGFb SMAD3 inh inconclusive, ATXN2 expr inh inconclusive
COc1ccc(S(=O)(=O)N2CCCCC2)cc1NC(=O)c1[nH]c(C)c(C(C)=O)c1C	Nrf2 inh 18.4µM
CCN(CC)c1ccc(/C=N/NC(=O)CNC(=O)C2COc3ccccc3O2)c(O)c1 (stereo not drawn)	Nrf2 inh 23.1µM, TGFb SMAD3 inh inconclusive, ATXN2 expr inh inconclusive
Cc1ccc(NS(=O)(=O)c2ccc(Cl)c(C(=O)Nc3ccccc3-c3nc4ccccc4[nH]3)c2)cc1C	Nrf2 inh 23.1µM, ATXN viability inconclusive, TGFb SMAD3 inh 11.2µM, ATXN2 expr inh inconclusive
CCOC(=O)c1sc(NC(=O)CSc2n[nH]c(-c3ccccc3)n2)c(C#N)c1C	Nrf2 inh 23µM, ATXN viability inconclusive, TGFb SMAD3 inh inconclusive
O=S(CC(O)c1ccccc1)c1ccccc1 (stereo not drawn)	none (no result: A549 viability, Nrf2 inh, ATXN2 expr inh)
COc1cccc(CN(C)C(=O)c2ccc(Cl)c(S(=O)(=O)N3CCCCCC3)c2)c1OC	Nrf2 inh 18µM
CC(=O)N1CCN(C(c2ccccc2)c2ccccc2)CC1	none (no result: A549 viability, Nrf2 inh, HepG2 viability)
C=C[C@@H]1c2cc(C)ccc2N(S(=O)(=O)c2ccc(C)cc2)[C@H](c2ccc(OC(C)=O)cc2)C1(C#N)C#N	ATXN viability inconclusive, TGFb SMAD3 inh inconclusive, ATXN2 expr inh 25µM, HepG2 viability 6.3µM!
O=S(=O)([N-]c1nc2ccccc2nc1-[n+]1ccc(CCCc2ccccc2)cc1)c1cccs1	none
O=C(COC(=O)c1ccc(Cl)nc1)Nc1cccc(S(=O)(=O)N2CCCCC2)c1	none (no result: ATXN2 expr inh)
COc1ccc(-c2cn3cc([N+](=O)[O-])ccc3n2)cc1OC	Nrf2 inh 3.7µM (no result: ATXN2 expr inh)

Screens deposited in PubChem BioAssay by National Center for Advancing Translational Sciences (NCATS).
